# Source: PubChem BioAssay AID1443 (Sanford-Burnham Center for Chemical Genomics, 2008)
# Screen size: about 220,000 compounds; about 880 (0.4%) were called active. This excerpt belongs to a sample that is enriched for actives. Values without a mark were called inactive.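 How the source made its calls: active means cell killing above 50% in the first pass at 4 µM, then a duplicate retest at 5 µM averaging 50% or more; inactive means the rest.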
# Assay: compounds killing PPC-1 cancer cells with TRAIL present, primary screen, TRAIL potentiator project, ATPLite luminescence, uHTS (AID 1443);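 further: plate controls were cells with TRAIL plus DMSO for no effect and medium-only wells lacking cells for full effect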
# Settings: PPC-1 cells + TRAIL, ATPLite viability luminescence, hits give high values; at 4 µM unless noted
row,Compound,cell killing (% activity)
1,O=C1CC(=O)N(Cc2ccccc2)C(=O)N1CCCCCCN1C(=O)CC(=O)N(Cc2ccccc2)C1=O,12.3%
2,COc1cccc(-c2nc3ccc(N4CCN(C)CC4)cc3[nH]2)c1,85.4% [at 5 µM] (active)
3,Cc1nc2ccc(N3CCN(C)CC3)cc2nc1C,-0.5%
4,COc1ccc(C2N3CC(C)(C)CN23)cc1 (stereo not given),15.2%
5,CN1CCN(c2cc(N3CCNCC3)ccc2[N+](=O)[O-])CC1,3.5%
